Test [1] has as its target human Esterase Plasma (ES), BCHE (gene 590) (UniProt P06276). Briefly: NVS_ENZ_hES: NovaScreen (NVS) Enzymatic Assay for human Esterase Plasma (ES) (AID 2283157). The gist of the method:
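Human plasma-derived enzyme, cell-free, colorimetric readout at 0.25 h. Primary screen 25 uM in duplicate; hits (e.g. ≥30% inhibition) rerun singleton up to 50 uM. DMSO = negative control/baseline.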

Test [2] deals with Glycogen synthase kinase-3 beta (Homo sapiens) (UniProt P49841). Briefly: NVS_ENZ_hGSK3b: NovaScreen (NVS) Enzymatic Assay for human Glycogen Synthase Kinase-3 beta (GSK3b) (AID 2283165). A digest of the protocol: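 Recombinant enzyme with specific fluorescent substrate, 1 h, product separated by electrophoretic mobility shift. Primary duplicate screen at 25 uM; actives (e.g. 30% inhibition) followed in singleton concentration-response to 50 uM. Signal loss fitted versus DMSO.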
Chain of Glycogen synthase kinase-3 beta (Homo sapiens) (P49841 whole entry, looked up): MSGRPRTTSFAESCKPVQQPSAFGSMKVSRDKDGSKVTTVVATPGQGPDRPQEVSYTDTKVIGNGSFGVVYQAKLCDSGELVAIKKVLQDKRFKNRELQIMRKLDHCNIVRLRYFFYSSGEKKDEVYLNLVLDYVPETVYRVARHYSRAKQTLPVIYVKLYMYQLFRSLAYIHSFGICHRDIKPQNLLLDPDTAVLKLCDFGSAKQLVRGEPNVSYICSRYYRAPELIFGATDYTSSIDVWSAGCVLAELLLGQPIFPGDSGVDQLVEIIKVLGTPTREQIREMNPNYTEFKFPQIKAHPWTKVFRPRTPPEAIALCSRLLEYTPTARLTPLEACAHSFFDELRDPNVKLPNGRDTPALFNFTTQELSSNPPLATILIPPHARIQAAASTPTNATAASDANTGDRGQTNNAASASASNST

The target in test [3] is Cytochrome P450 2C19 (Homo sapiens) (UniProt P33261). Description: NVS_ADME_hCYP2C19: NovaScreen (NVS) CYP450-related Enzyme Activity (ADME) Assay for human CYP2C19 (AID 2283113).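 Note: potency for inhibition seen as loss of fluorescent signal.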 The gist of the method: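 Cell-free assay of recombinant human CYP2C19 expressed in insect cells, with a fluorogenic substrate; fluorescence intensity read 1 hour after dosing. Loss of signal relative to acetonitrile negative control indicates inhibition. Primary screen at 10 uM in duplicate, then concentration series.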

Test [4] deals with human Acid Phosphatase 1 (ACP1), ACP1 (gene 52) (UniProt P24666). Description: NVS_ENZ_hACP1: NovaScreen (NVS) Enzymatic Assay for human Acid Phosphatase 1 (ACP1) (AID 2283136). A digest of the protocol: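 Cell-free fluorescence read-out of phosphatase activity, substrate and product separated by mobility shift, taken 1.5 h after compound addition; protein produced in Sf9. Single 25 uM duplicate screen, followed by concentration series for actives, scored as signal loss relative to DMSO.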

Test [5] deals with human Ephrin type-A Receptor 1 (EphA1), EPHA1 (gene 2041) (UniProt P21709). Briefly: NVS_ENZ_hEphA1: NovaScreen (NVS) Enzymatic Assay for human Ephrin type-A Receptor 1 (EphA1) (AID 2283158).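 Note: activity is signal loss versus DMSO meaning EphA1 kinase inhibition.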 A digest of the protocol:
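Cell-free enzymatic assay with recombinant EphA1 and fluorescent substrate; product separated by electrophoretic mobility shift, fluorescence intensity read 1 hour after dosing. Loss of signal versus DMSO baseline; primary duplicate screen at 25 uM, actives followed to 50 uM top concentration.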

Test [6] has as its target human Beta-secretase (BACE), BACE1 (gene 23621) (UniProt P56817). Description: NVS_ENZ_hBACE: NovaScreen (NVS) Enzymatic Assay for human Beta-secretase (BACE) (AID 2283140).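 Note: hits are inhibitors that reduce fluorescent substrate signal versus DMSO.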 The gist of the method: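 Fluorescence intensity read-out of protease activity defines this endpoint; signal loss relative to DMSO baseline marks inhibition. Recombinant enzyme from SF9 cells, cell-free format, 1 h exposure. Single-concentration duplicate screen (25 uM) precedes concentration-series follow-up.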

Test [7] addresses human Caspase 5 (CASP5), CASP5 (gene 838) (UniProt P51878). Description: NVS_ENZ_hCASP5: NovaScreen (NVS) Enzymatic Assay for human Caspase 5 (CASP5) (AID 2283137). The gist of the method:
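Chemicals were first tested in duplicate at 25 uM against recombinant caspase 5 from E. coli. Activity was read by fluorescence intensity 2 hours after dosing. Those passing a preset inhibition threshold were retested in singleton concentration-response up to 50 uM.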

In test [8] the target is human AKT serine/threonine Kinase 1 (AKT1), AKT1 (gene 207) (UniProt P31749). Description: NVS_ENZ_hAKT1: NovaScreen (NVS) Enzymatic Assay for human AKT serine/threonine Kinase 1 (AKT1) (AID 2283138). A digest of the protocol: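 Compounds were first tested in duplicate at 25 uM, and those passing a threshold such as 30% inhibition were run in concentration-response to a maximum of 50 uM. Enzyme activity was measured after 1 h by fluorescence following substrate/product mobility-shift separation.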
Chain of human AKT serine/threonine Kinase 1 (AKT1), AKT1 (gene 207) (P31749 whole entry, looked up): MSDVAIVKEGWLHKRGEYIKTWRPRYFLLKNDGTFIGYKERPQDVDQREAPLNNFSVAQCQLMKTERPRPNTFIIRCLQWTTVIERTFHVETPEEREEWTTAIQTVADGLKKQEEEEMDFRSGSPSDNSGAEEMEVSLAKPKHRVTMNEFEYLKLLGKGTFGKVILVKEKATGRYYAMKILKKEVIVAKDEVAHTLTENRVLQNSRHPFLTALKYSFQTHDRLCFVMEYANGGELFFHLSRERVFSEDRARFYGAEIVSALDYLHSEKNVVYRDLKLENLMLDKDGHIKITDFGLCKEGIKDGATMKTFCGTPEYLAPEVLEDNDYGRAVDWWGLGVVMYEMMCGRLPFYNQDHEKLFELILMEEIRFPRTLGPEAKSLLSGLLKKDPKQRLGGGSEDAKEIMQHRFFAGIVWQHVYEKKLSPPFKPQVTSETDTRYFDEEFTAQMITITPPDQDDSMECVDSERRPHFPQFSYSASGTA

Test [9] addresses human AKT serine/threonine Kinase 2 (AKT2), AKT2 (gene 208) (UniProt P31751). Briefly: NVS_ENZ_hAKT2: NovaScreen (NVS) Enzymatic Assay for human AKT serine/threonine Kinase 2 (AKT2) (AID 2283141). The gist of the method:
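Cell-free fluorescence/electrophoretic mobility shift readout of recombinant human AKT2 activity, 1 h after chemical dosing. Duplicate primary screen at 25 uM, then singleton concentration-response up to 50 uM; loss of signal versus DMSO baseline.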

For the next test, the target named is CDK2 (gene 1017) (UniProt P24941). Briefly: NVS_ENZ_hCDK2: NovaScreen (NVS) Enzymatic Assay for human Cyclin-Cependent Kinase 2 (CDK2) (AID 2283144). The gist of the method: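 Compounds screened in duplicate at 25 uM, then in singleton concentration-response to a maximum of 50 uM, against recombinant CDK2; kinase activity read 1 hr after dosing by fluorescence with mobility-shift separation of substrate and product.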

Test [10] deals with human Casein Kinase 1-delta (CK1D), CSNK1D (gene 1453) (UniProt P48730). Briefly: NVS_ENZ_hCK1D: NovaScreen (NVS) Enzymatic Assay for human Casein Kinase 1-delta (CK1D) (AID 2283148). A digest of the protocol:
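Recombinant human CK1-delta, cell-free; fluorescent substrate with electrophoretic mobility-shift separation of product, read 1 h after dosing. Single 25 uM duplicate screen, then concentration-response up to 50 uM; loss of signal vs DMSO.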

Test [11] concerns the target human Colony Stimulating Factor 1 Receptor (CSF1R), CSF1R (gene 1436) (UniProt P07333). Briefly: NVS_ENZ_hCSF1R: NovaScreen (NVS) Enzymatic Assay for human Colony Stimulating Factor 1 Receptor (CSF1R) (AID 2283150). A digest of the protocol:
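Compounds screened in duplicate at 25 uM, then concentration-response (top 50 uM) for those passing threshold such as 30% inhibition; recombinant CSF1R activity measured 1 h post-dosing via fluorescent substrate/product mobility-shift separation, loss of signal versus DMSO.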

Test [12] concerns the target Histone deacetylase 3 (Homo sapiens) (UniProt O15379). Briefly: NVS_ENZ_hHDAC3: NovaScreen (NVS) Enzymatic Assay for human Histone Deacetylase 3 (HDAC3) (AID 2283163). A digest of the protocol:
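Cell-free enzyme format: loss of fluorescent product after mobility-shift separation, 1 h incubation, recombinant human HDAC3. Single 25 uM duplicate screen first, then concentration series to a 50 uM top for hits; DMSO as baseline.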

For test [13], the target named is human c-Jun N-terminal Kinases (JNK2), MAPK9 (gene 5601) (UniProt P45984). Briefly: NVS_ENZ_hJNK2: NovaScreen (NVS) Enzymatic Assay for human c-Jun N-terminal Kinases (JNK2) (AID 2283171). The gist of the method: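 Chemicals first tested in duplicate at 25 uM, then in singleton concentration series up to 50 uM, against extracted JNK2 enzyme. Activity loss read by fluorescence with mobility-shift separation 1 h post-dose; DMSO baseline.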
Chain of human c-Jun N-terminal Kinases (JNK2), MAPK9 (gene 5601) (P45984 whole entry, looked up): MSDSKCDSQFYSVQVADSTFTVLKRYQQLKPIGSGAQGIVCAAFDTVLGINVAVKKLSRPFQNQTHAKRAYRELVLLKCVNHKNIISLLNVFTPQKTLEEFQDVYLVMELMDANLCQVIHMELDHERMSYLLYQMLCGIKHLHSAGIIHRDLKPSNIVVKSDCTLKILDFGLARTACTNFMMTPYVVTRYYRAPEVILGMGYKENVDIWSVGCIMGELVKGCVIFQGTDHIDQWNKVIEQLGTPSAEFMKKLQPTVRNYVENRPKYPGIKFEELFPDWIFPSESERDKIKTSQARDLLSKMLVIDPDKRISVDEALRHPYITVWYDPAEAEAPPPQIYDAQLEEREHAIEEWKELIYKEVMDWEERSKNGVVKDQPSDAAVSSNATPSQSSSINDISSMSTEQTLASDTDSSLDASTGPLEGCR

Test [14] concerns the target rat CYP2A2, Cyp2a2 (gene 24895) (UniProt P15149). Briefly: NVS_ADME_rCYP2A2: NovaScreen (NVS) CYP450-related Enzyme Activity (ADME) Assay for rat CYP2A2 (AID 2283116). A digest of the protocol: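 Compounds first tested in duplicate at 10 uM, then in singleton concentration series up to 20 uM when over threshold. Activity of the recombinant enzyme read by fluorescence at 0.2 h, normalised to acetonitrile vehicle.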

In test [15] the target is Cytochrome P450 3A4 (Homo sapiens) (UniProt P08684). Description: NVS_ADME_hCYP3A4: NovaScreen (NVS) CYP450-related Enzyme Activity (ADME) Assay for human CYP3A4 (AID 2283110). The gist of the method:
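Recombinant CYP3A4 from insect cells, fluorescence enzyme read-out, 0.33 h after chemical addition. Acetonitrile = negative control/baseline. Primary HTS: 10 uM in duplicate; actives re-tested in concentration series.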

In test [16] the target is human Dual Specificity Protein Phosphatase 3 (DUSP3), DUSP3 (gene 1845) (UniProt P51452). Description: NVS_ENZ_hDUSP3: NovaScreen (NVS) Enzymatic Assay for human Dual Specificity Protein Phosphatase 3 (DUSP3) (AID 2283152).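 Note: phosphatase activity of recombinant human DUSP3 on a fluorogenic substrate without cells.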 The gist of the method:
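Cell-free fluorescence-intensity enzyme activity assay with recombinant protein and substrate; loss of signal fitted relative to DMSO baseline. Primary screen in duplicate at 25 uM, actives then run in concentration series; measured 0 h after dosing.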

Test [17] deals with human Elastase, ELANE (gene 1991) (UniProt P08246). Briefly: NVS_ENZ_hElastase: NovaScreen (NVS) Enzymatic Assay for human Elastase (AID 2283153). A digest of the protocol: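 Concentration-response to 50 uM max, run singly for chemicals passing a threshold (e.g., 30% inhibition) in a duplicate 25 uM single-point screen. Neutrophil-derived human elastase, absorbance read-out of enzyme activity at 1.5 h; DMSO baseline.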

The target in test [18] is human FYN Proto-Oncogene, Src family Tyrosine Kinase (Fyn), FYN (gene 2534) (UniProt P06241). Briefly: NVS_ENZ_hFyn: NovaScreen (NVS) Enzymatic Assay for human FYN Proto-Oncogene, Src family Tyrosine Kinase (Fyn) (AID 2283161). The gist of the method:
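Cell-free kinase activity read by fluorescence after mobility-shift separation of substrate and product, 1 h post-dose. Initial single concentration 25 uM in duplicate, then concentration-response follow-up; DMSO baseline.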

In test [19] the target is human Janus Kinase 2 (Jak2), JAK2 (gene 3717) (UniProt O60674). Description: NVS_ENZ_hJak2: NovaScreen (NVS) Enzymatic Assay for human Janus Kinase 2 (Jak2) (AID 2283169). The gist of the method:
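Single-point duplicate screen at 25 uM, with hits run in concentration series to a 50 uM top dose. Substrate-product separation by mobility shift with fluorescence detection, 1 h post-dosing; DMSO baseline.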

Broadly, the AC50 is the concentration giving half of the maximal activity seen.

Records with an inconclusive call do not appear. Active and inactive are the calls of the source. Rule for the calls: active = hit-call score of the fitted dose curve at least 0.9, where 1 is the maximum; inconclusive = response in the unintended direction; inactive = score below 0.9.

Chain of human Beta-secretase (BACE), BACE1 (gene 23621) (P56817 whole entry, looked up): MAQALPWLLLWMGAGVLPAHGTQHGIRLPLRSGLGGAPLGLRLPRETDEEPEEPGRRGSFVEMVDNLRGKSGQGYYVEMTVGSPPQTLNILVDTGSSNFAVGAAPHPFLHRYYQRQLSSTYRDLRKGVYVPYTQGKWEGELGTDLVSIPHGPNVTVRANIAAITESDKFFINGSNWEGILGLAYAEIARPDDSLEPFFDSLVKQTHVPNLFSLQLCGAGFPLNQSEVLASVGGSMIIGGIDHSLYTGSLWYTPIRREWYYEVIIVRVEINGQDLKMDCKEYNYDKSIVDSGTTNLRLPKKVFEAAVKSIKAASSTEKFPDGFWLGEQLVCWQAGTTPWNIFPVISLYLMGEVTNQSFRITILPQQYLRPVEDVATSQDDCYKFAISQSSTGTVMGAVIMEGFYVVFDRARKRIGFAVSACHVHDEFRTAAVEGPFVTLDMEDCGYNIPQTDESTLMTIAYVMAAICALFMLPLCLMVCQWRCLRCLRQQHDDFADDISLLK
Chain of human Dual Specificity Protein Phosphatase 3 (DUSP3), DUSP3 (gene 1845) (P51452 whole entry, looked up): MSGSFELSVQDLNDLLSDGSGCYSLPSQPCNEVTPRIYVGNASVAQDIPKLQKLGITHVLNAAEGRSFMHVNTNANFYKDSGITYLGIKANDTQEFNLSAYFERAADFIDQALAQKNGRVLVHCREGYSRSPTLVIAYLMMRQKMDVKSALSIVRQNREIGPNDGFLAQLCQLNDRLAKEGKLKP
Chain of human Ephrin type-A Receptor 1 (EphA1), EPHA1 (gene 2041) (P21709 whole entry, looked up): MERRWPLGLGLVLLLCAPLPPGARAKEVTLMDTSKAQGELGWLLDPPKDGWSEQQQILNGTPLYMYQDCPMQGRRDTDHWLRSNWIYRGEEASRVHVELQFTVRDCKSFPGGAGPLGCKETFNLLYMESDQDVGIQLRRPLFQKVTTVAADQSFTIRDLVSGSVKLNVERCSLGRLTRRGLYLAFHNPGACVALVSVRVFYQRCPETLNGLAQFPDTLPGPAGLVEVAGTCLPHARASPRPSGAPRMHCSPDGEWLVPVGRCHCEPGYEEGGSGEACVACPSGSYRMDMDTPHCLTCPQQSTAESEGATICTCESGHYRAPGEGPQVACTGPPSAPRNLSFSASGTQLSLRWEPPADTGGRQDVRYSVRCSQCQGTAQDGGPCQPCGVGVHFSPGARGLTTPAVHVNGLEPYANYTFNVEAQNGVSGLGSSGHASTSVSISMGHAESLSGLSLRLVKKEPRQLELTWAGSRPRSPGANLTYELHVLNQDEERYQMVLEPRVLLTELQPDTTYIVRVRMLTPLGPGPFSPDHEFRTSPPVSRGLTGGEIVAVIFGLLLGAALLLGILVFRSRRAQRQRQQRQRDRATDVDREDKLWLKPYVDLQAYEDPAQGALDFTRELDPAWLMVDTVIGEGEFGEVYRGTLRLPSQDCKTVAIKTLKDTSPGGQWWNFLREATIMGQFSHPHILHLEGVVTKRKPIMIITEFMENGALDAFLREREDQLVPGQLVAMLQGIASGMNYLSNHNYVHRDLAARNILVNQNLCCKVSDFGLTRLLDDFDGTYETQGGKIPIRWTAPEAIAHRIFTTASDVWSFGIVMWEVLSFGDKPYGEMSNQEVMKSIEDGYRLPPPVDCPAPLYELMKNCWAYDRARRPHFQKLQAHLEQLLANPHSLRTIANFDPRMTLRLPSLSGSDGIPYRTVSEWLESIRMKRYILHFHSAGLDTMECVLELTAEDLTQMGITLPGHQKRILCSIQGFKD
Chain of human Esterase Plasma (ES), BCHE (gene 590) (P06276 whole entry, looked up): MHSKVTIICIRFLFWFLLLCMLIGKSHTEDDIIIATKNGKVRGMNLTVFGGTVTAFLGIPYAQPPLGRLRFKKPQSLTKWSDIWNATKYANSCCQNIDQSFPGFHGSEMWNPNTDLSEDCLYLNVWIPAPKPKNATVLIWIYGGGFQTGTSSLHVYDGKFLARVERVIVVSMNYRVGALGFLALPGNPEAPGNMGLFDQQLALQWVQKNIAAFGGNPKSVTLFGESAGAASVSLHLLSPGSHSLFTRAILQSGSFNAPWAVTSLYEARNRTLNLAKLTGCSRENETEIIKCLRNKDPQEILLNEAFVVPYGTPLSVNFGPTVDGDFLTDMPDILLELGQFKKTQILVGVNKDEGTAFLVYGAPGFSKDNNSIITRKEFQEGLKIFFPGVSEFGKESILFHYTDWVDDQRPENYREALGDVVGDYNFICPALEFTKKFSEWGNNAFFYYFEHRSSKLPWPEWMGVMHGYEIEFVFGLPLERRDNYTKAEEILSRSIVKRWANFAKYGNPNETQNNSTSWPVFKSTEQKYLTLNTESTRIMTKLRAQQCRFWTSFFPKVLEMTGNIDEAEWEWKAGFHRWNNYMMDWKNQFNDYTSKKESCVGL
Chain of Cytochrome P450 3A4 (Homo sapiens) (P08684 whole entry, looked up): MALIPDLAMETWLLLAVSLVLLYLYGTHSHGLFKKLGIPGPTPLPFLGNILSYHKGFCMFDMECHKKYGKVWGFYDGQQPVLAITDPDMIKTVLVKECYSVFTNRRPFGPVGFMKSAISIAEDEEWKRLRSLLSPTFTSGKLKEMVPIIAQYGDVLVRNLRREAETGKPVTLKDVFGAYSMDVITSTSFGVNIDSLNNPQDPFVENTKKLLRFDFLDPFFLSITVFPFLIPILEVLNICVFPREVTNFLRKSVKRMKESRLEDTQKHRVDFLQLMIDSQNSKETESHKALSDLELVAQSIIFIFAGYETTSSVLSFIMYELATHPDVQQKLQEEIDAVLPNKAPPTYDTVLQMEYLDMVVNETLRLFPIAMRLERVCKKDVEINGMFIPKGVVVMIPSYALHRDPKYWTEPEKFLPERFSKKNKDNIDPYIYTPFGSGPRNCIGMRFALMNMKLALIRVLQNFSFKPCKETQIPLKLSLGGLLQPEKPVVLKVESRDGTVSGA
Chain of human Casein Kinase 1-delta (CK1D), CSNK1D (gene 1453) (P48730 whole entry, looked up): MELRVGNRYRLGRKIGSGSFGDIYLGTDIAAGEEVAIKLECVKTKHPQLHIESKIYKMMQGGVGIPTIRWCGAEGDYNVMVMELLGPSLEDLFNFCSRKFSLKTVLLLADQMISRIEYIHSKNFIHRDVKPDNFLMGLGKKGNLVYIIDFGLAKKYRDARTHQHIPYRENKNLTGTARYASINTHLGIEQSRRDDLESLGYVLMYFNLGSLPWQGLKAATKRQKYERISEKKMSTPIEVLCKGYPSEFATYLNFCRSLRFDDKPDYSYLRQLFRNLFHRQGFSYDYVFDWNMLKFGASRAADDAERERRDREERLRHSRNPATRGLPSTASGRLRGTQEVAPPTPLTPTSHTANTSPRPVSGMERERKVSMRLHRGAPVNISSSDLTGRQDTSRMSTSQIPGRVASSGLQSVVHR
Chain of Histone deacetylase 3 (Homo sapiens) (O15379 whole entry, looked up): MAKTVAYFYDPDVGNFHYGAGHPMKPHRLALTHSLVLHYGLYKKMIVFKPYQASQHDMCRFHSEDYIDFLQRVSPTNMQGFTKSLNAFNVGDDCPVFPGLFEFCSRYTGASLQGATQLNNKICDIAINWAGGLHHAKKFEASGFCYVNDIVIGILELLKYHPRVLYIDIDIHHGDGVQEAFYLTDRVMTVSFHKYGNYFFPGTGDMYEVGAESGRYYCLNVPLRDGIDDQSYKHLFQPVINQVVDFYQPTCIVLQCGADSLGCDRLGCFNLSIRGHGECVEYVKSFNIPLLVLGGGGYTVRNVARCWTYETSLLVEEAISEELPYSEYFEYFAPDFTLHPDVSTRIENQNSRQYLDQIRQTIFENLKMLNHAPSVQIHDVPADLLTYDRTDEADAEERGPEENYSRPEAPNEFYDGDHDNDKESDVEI

On to `CN(C)CCOC(c1ccccc1)c1ccccc1`, for which the half-maximal activity concentration (AC50) in [1] was 11.4 µM (active).
With `O=C(c1ccccc1)c1ccccc1`, the call in test [2] was inactive.
In the case of `Cc1ccc(N=Nc2c(O)ccc3ccccc23)c(C)c1`, the AC50 in test [3] is 0.565 µM (active).
With `N=C(N)c1ccc(OCCCCCOc2ccc(C(=N)N)cc2)cc1`, in test [1], the AC50 is 6.56 µM (active).
In the case of `CCCCC(CC)C(=O)O` (centres undefined), the result in test [4] was inactive.
For the compound `Cc1ccc(C(=O)c2ccccc2)cc1`, in test [5], the compound was classed as inactive.
As to `CN(Cc1cnc2nc(N)nc(N)c2n1)c1ccc(C(=O)N[C@@H](CCC(=O)O)C(=O)O)cc1`, the result in test [6] was inactive.
`CC(C)(C)c1ccc(O)c(O)c1`: the compound was called inactive in [5].
As for `CCCCCCCCCCCCOS(=O)(=O)O`, the result (in test [4]; in test [8]; with CDK2 (gene 1017); in [10]; in test [5]; in test [12]) was inactive. The half-maximal activity concentration (AC50) is 25 µM (active) in test [7]; 2.91 µM (active) in [6]; 32.9 µM (active) in test [9]; 29.1 µM (active) in test [11]; 37.5 µM (active) in test [13].
Consider `NC(=NCCCCCCN=C(N)/N=C(\N)Nc1ccc(Cl)cc1)/N=C(\N)Nc1ccc(Cl)cc1`, for which the AC50 in test [14] was 2.84 µM (active).
As to `CC1=NN(c2ccccc2)C(=O)C1`, in test [5], the result was inactive.
Consider `CCOC(C)=O`, for which the compound was called inactive in test [6].
`O=C(CCCN1CCC(O)(c2ccc(Cl)cc2)CC1)c1ccc(F)cc1`: the outcome in [8] was inactive. Also, in [1], the AC50 was 6.15 µM (active).
Consider `CNNCc1ccc(C(=O)NC(C)C)cc1`, for which the compound was classed as inactive in test [6].
For `c1cc[nH]c1`, in test [3], the AC50 is 0.992 µM (active).
With `CC(C)C=O`, the half-maximal activity concentration (AC50) in test [15] is 5 µM (active).
`CCCCCCCCCCCCCCC`: the AC50 in [3] is 10 µM (active).
Regarding `CCC(C)c1ccccc1O` (centres undefined), the outcome in [8] and in test [12] was inactive.
In the case of `Cc1[nH]nc2c1N=C(c1ccccc1Cl)c1cc([N+](=O)[O-])ccc1N2`, the outcome in test [7] and in [18] was inactive. Also, the AC50 with CDK2 (gene 1017) is 0.0067 µM (active); in [11] it was 0.00229 µM (active); in test [16], 16.9 µM (active); in test [17] it was 4.93 µM (active); in [5] it was 8.96 µM (active); in test [2], 0.00229 µM (active). The concentration at half-maximal activity (AC50) is 0.00328 µM (active) in [19] and 35.8 µM (active) in test [13].
As to `NS(=O)(=O)O`, the compound was classed as inactive in test [6].
With `CCCCC=O`, in [2], the result was inactive.
As to `CCCCc1oc2ccccc2c1C(=O)c1cc(I)c(OCCN(CC)CC)c(I)c1`, in test [6], the half-maximal activity concentration (AC50) was 3.91 µM (active). The outcome in test [1] was inactive.
On to `CCCCC(CC)C(=O)OCCOCCOCCOCCOC(=O)C(CC)CCCC` (centres undefined), for which the outcome in [15] was inactive.
For `CCCCCCCCCCCCCCCCCC[N+](C)(C)Cc1ccccc1`, the concentration at half-maximal activity (AC50) in test [3] was 1.8 µM (active); in test [16] it was 4.54 µM (active). Besides, the compound was classed as inactive in test [5].
Take `O=C(NO)c1ccccc1`: the outcome in test [5] was inactive.
In the case of `CS(=O)(=O)c1ccc([C@@H](CC2CCCC2)C(=O)Nc2cnccn2)cc1Cl`, the call in test [10] was inactive. Besides, in [16], the half-maximal activity concentration (AC50) is 6.36 µM (active).
As to `CC(C)CCOCCC(C)C`, in [3], the AC50 was 5 µM (active).
Consider `CCCCCCCCCCCCCCCC(=O)OC`, for which the concentration at half-maximal activity (AC50) in test [16] is 6.25 µM (active).
On to `CCCCCCCCCCCC`, for which the call in test [5] was inactive.
